# Measured values published in ChEMBL document CHEMBL3988442, “University of Dundee, Small-Polar-MMV Screening Library” (2021).
# Biological target: T1, Aspartate--tRNA(Asp/Asn) ligase (Mycobacterium tuberculosis (strain ATCC 25618 / H37Rv)) (UniProt P9WFW3)
# T1 sequence (whole entry): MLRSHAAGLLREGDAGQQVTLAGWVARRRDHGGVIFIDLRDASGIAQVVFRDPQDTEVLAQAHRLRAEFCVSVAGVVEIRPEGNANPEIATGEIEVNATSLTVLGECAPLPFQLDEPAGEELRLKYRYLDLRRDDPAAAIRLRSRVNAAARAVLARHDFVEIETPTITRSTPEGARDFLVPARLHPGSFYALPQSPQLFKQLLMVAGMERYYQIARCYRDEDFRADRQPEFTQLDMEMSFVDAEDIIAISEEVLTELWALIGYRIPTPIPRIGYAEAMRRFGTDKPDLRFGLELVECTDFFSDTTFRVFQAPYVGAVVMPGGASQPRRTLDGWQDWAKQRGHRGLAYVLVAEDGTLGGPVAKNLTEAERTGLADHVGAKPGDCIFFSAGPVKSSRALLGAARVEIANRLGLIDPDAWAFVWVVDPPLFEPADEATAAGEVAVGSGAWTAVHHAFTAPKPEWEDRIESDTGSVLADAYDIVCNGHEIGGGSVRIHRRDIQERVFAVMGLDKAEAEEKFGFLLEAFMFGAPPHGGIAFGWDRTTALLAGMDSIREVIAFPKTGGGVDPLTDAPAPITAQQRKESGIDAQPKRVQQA
# Assay: Assay for Asp RNA synthetase-1 from Mycobacterium tuberculosis
# Type: functional
# Set-up: scale not given: in the data most compounds retested in dose-response had high values
# Conditions: 30 µM
row,Structure (SMILES),Percent Effect [%]
1,Cc1cnn(CC2CN(c3cnc4ccccc4n3)CCO2)c1 (stereo not given),-11.1
2,Cc1cccnc1CN(C)CC1(O)CCCN(CC2CCCCC2)C1=O (stereo not given),-0.871
3,O=C(CSc1nncs1)N1CCN(Cc2ccc(Cl)s2)CC1,-5.38
4,CC(C)C(=O)N1CCN(Cc2cc(-c3ccncc3)nn2C)CC1,0.491
5,CC(C)CN1C(=O)c2ccc(C(=O)NCCc3c[nH]cn3)cc2C1=O,0.813
6,O=C(NC1CC1)c1ccc2ccc(N3CCN(CC4CC4)CC3)n2c1,-1.8
7,O=C(Cc1ccc(F)cc1)N1CCn2cc(Cn3cccn3)nc2C1,5
8,CN(Cc1noc(C2CC2)n1)C1CCN(Cc2ccncc2)C1 (stereo not given),-0.189
9,CCn1cc(CN(C)S(=O)(=O)c2cnn(CC)c2C)c(C)n1,-3.81
10,CC(CNC(=O)c1ccc(F)cc1Cl)N1CCCC1 (stereo not given),0.39
11,Cc1nc(C)c(C(=O)OCCNc2ncccc2C#N)s1,1.71
12,CN(Cc1ccccc1Br)C(=O)Cn1nc(-c2ccc(F)cc2)oc1=O,7.4
13,O=C(NCc1nnc2ccccn12)N1CCc2sccc2C1,-2.69
14,c1cnc2c(c1)cc(C1CCOCC1)n2CCN1CCOCC1,3.26
15,CCc1cnc(N2C[C@H]3C[C@H](C(=O)N(C)C)[C@@H](C2)O3)nc1,-1.86
16,Cc1cc(CN2CC[C@H]3C[C@H](C(=O)N4CCC(C)CC4)O[C@H]3C2)no1,1.91
17,Cc1occc1C(=O)N1CCC2(CCN(Cc3nccs3)C2)CC1,0.208
18,Cc1cnn(CC2CCCN2CC(=O)Nc2cc(C)nn2C)c1 (stereo not given),0.972
19,CCc1nc(CCNC(=O)C2CCOC2)sc1C (stereo not given),-2.83
20,Cc1csc(NC(=O)CN2CCC(c3ccnn3CCO)CC2)n1,-8.82

row,Structure (SMILES),Percent Effect [%]
1,Cc1nccn1CC1CCCN1S(=O)(=O)Cc1ccccc1 (stereo not given),-1.4
2,COCCc1noc(CNC2CCc3nc(C(C)C)nn3C2)n1 (stereo not given),3.49
3,CC(C)COC(C)C(=O)NCc1ccc(OC(C)C)nc1 (stereo not given),1.79
4,Cc1cc(CNC(=O)NC(C)c2ccncc2)no1 (stereo not given),7.94
5,CCOCC(O)CN1CCN(C(=O)c2ccc(OC)cc2F)CC1 (stereo not given),-10.1
6,COc1ccc(S(=O)(=O)N2CCC(S(C)(=O)=O)CC2)cc1C,1.12
7,CO[C@@H]1CC[C@H]2[C@H]1OCCN2C(=O)C1=CCCC1,3.45
8,OC1CCN(Cc2cc3c(cc2Br)OCCO3)CC1,2.56
9,Cc1nccc([C@@H]2C[C@@H]3CCN(S(C)(=O)=O)C[C@H]3O2)n1,2.92
10,COc1ccc(-c2nnc(SCC(=O)NCC(C)C)[nH]2)c(OC)c1,6.14
11,CCc1nc(C)c(C(=O)NCCNc2ncccn2)s1,0.562
12,NC(=O)c1ccc2c(c1)nc1n2CCN(Cc2ccccc2)C1,3.29
13,CCc1ncc2c(n1)CN(CC(=O)Nc1ccc(Cl)cn1)CC2,0.367
14,CCN1CC(C(=O)N2CCC(Oc3ccccc3C)CC2)CC1=O (stereo not given),-1.25
15,Cc1cc(C(=O)N2CCN(C(=O)Cc3ccccn3)CC2)c(C)s1,2.55
16,NCc1cn(-c2ccccc2C(=O)NCc2ccccc2)cn1,-1.51
17,CCN1CCN(c2ncc(-c3cc(C)no3)c(-c3ccoc3C)n2)CC1,0.313
18,CC(C)N1CCN(C(=O)Nc2cnn(CC(N)=O)c2)CC1,-5.08
19,Cc1cc(C)nc(Nc2cccc(C3CCCN(C)C3)n2)n1 (stereo not given),-3.29
20,COCCCC1(CO)CCCN(CCc2ccccc2)C1 (stereo not given),-0.201
